# ± gives the standard deviation of the averaged measurements.
# Key:
# Test in all cases: promoter activity interaction Z-score (Lux/OD deviation from empty-vector control); higher = stronger promoter induction by the compound
# [1] = system: E. coli BW25113 acrABp lux reporter
# Method in brief: (§1)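 E. coli BW25113 luxCDABE reporter strains grew at 37°C in 40 µl LB Lennox in 384-well plates, with OD600 and luminescence read every 30 min for 12 h. After integration over 0–8 h for wild type or 1–9 h for deletion strains, wells under 10% of the median growth value were removed. Each score is the Z-transformed residual of growth-normalised luminescence fitted against a control.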
# [2] = system: E. coli BW25113 marRABp lux reporter
# Method in brief: as §1
# [3] = system: E. coli BW25113 micFp lux reporter
# Method in brief: as §1
# [4] = system: E. coli BW25113 ompFp lux reporter
# Method in brief: as §1
# [5] = system: E. coli BW25113 robp lux reporter
# Method in brief: as §1
# [6] = system: E. coli BW25113 soxSp lux reporter
# Method in brief: as §1
# [7] = system: E. coli BW25113 tolCp lux reporter
# Method in brief: as §1
# [8] = 18.3 µg/ml, genetic background: wild type
# [9] = 18.3 µg/ml, genetic background: ΔmarA
# [10] = 18.3 µg/ml, genetic background: Δrob
# [11] = 18.3 µg/ml, genetic background: ΔsoxS
# [12] = 36.5 µg/ml, genetic background: wild type
# [13] = 36.5 µg/ml, genetic background: ΔmarA
# [14] = 36.5 µg/ml, genetic background: Δrob
# [15] = 36.5 µg/ml, genetic background: ΔsoxS
# [16] = 73.1 µg/ml, genetic background: wild type
# [17] = 73.1 µg/ml, genetic background: ΔmarA
# [18] = 73.1 µg/ml, genetic background: Δrob
# [19] = 73.1 µg/ml, genetic background: ΔsoxS
# [20] = 146.1 µg/ml, genetic background: wild type
# [21] = 146.1 µg/ml, genetic background: ΔmarA
# [22] = 146.1 µg/ml, genetic background: Δrob
structure (smiles),measurement,setting,value
O=C(O)CN(CCN(CC(=O)O)CC(=O)O)CC(=O)O,promoter activity interaction Z-score,[1]; [8],-0.0934 ± 0.22
same,promoter activity interaction Z-score,[1]; [9],-0.603 ± 0.65
same,promoter activity interaction Z-score,[1]; [10],-0.36 ± 0.3
same,promoter activity interaction Z-score,[1]; [11],-0.525 ± 0.13
same,promoter activity interaction Z-score,[1]; [12],-0.397 ± 0.38
same,promoter activity interaction Z-score,[1]; [13],-0.546 ± 0.64
same,promoter activity interaction Z-score,[1]; [14],-0.8 ± 0.08
same,promoter activity interaction Z-score,[1]; [15],-0.688 ± 0.13
same,promoter activity interaction Z-score,[1]; [16],-0.174 ± 0.17
same,promoter activity interaction Z-score,[1]; [17],-0.55 ± 0.59
same,promoter activity interaction Z-score,[1]; [18],-0.865 ± 0.14
same,promoter activity interaction Z-score,[1]; [19],-0.724 ± 0.18
same,promoter activity interaction Z-score,[1]; [20],-0.36 ± 0.21
same,promoter activity interaction Z-score,[1]; [21],-1.25 ± 0.29
same,promoter activity interaction Z-score,[1]; [22],0.682 ± 0.76
same,promoter activity interaction Z-score,[2]; [8],-0.176 ± 0.11
same,promoter activity interaction Z-score,[2]; [9],-0.48 ± 0.29
same,promoter activity interaction Z-score,[2]; [10],-0.224 ± 0.07
same,promoter activity interaction Z-score,[2]; [11],-0.191 ± 0.04
same,promoter activity interaction Z-score,[2]; [12],-0.238 ± 0.25
same,promoter activity interaction Z-score,[2]; [13],-0.327 ± 0.086
same,promoter activity interaction Z-score,[2]; [14],-0.221 ± 0.16
same,promoter activity interaction Z-score,[2]; [15],-0.276 ± 0.012
same,promoter activity interaction Z-score,[2]; [16],-0.3324 ± 0.002
same,promoter activity interaction Z-score,[2]; [17],-0.545 ± 0.11
same,promoter activity interaction Z-score,[2]; [18],-0.378 ± 0.066
same,promoter activity interaction Z-score,[2]; [19],-0.175 ± 0.04
same,promoter activity interaction Z-score,[2]; [20],0.543 ± 0.16
same,promoter activity interaction Z-score,[2]; [21],1.07 ± 0.021
same,promoter activity interaction Z-score,[2]; [22],1.66 ± 0.58
same,promoter activity interaction Z-score,[3]; [8],0.0311 ± 0.38
same,promoter activity interaction Z-score,[3]; [9],0.0253 ± 0.09
same,promoter activity interaction Z-score,[3]; [10],-0.0661 ± 0.029
same,promoter activity interaction Z-score,[3]; [11],0.33 ± 0.3
same,promoter activity interaction Z-score,[3]; [12],0.187 ± 0.43
same,promoter activity interaction Z-score,[3]; [13],0.106 ± 0.075
same,promoter activity interaction Z-score,[3]; [14],-0.0635 ± 0.073
same,promoter activity interaction Z-score,[3]; [15],0.413 ± 0.38
same,promoter activity interaction Z-score,[3]; [16],0.253 ± 0.014
same,promoter activity interaction Z-score,[3]; [17],0.129 ± 0.061
same,promoter activity interaction Z-score,[3]; [18],0.0924 ± 0.051
same,promoter activity interaction Z-score,[3]; [19],0.66 ± 0.28
same,promoter activity interaction Z-score,[3]; [20],1.76 ± 0.36
same,promoter activity interaction Z-score,[3]; [21],2.53 ± 1.4
same,promoter activity interaction Z-score,[3]; [22],2.95 ± 1.1
same,promoter activity interaction Z-score,[4]; [8],-0.399 ± 0.35
same,promoter activity interaction Z-score,[4]; [9],-0.581 ± 0.52
same,promoter activity interaction Z-score,[4]; [10],-0.522 ± 0.013
same,promoter activity interaction Z-score,[4]; [11],0.261 ± 0.35
same,promoter activity interaction Z-score,[4]; [12],-0.73 ± 0.2
same,promoter activity interaction Z-score,[4]; [13],-0.519 ± 0.045
same,promoter activity interaction Z-score,[4]; [14],-0.748 ± 0.082
same,promoter activity interaction Z-score,[4]; [15],0.0564 ± 0.85
same,promoter activity interaction Z-score,[4]; [16],-1.22 ± 0.24
same,promoter activity interaction Z-score,[4]; [17],-0.836 ± 0.33
same,promoter activity interaction Z-score,[4]; [18],-0.994 ± 0.2
same,promoter activity interaction Z-score,[4]; [19],0.0122 ± 0.85
same,promoter activity interaction Z-score,[4]; [20],-1.07 ± 0.81
same,promoter activity interaction Z-score,[4]; [21],-1.23 ± 0.21
same,promoter activity interaction Z-score,[4]; [22],-1.04 ± 0.81
same,promoter activity interaction Z-score,[5]; [8],-0.212 ± 0.066
same,promoter activity interaction Z-score,[5]; [9],-1.05 ± 0.051
same,promoter activity interaction Z-score,[5]; [10],0.174 ± 0.67
same,promoter activity interaction Z-score,[5]; [11],0.244 ± 0.58
same,promoter activity interaction Z-score,[5]; [12],-0.656 ± 0.16
same,promoter activity interaction Z-score,[5]; [13],-0.174 ± 0.088
same,promoter activity interaction Z-score,[5]; [14],-0.454 ± 0.91
same,promoter activity interaction Z-score,[5]; [15],0.113 ± 1.1
same,promoter activity interaction Z-score,[5]; [16],-0.785 ± 0.22
same,promoter activity interaction Z-score,[5]; [17],-0.143 ± 0.47
same,promoter activity interaction Z-score,[5]; [18],-0.796 ± 0.055
same,promoter activity interaction Z-score,[5]; [19],-0.553 ± 0.47
same,promoter activity interaction Z-score,[5]; [20],-1.32 ± 0.071
same,promoter activity interaction Z-score,[5]; [21],-1.53 ± 0.59
same,promoter activity interaction Z-score,[6]; [8],-0.509 ± 0.063
same,promoter activity interaction Z-score,[6]; [9],-0.316 ± 0.052
same,promoter activity interaction Z-score,[6]; [10],-0.315 ± 0.048
same,promoter activity interaction Z-score,[6]; [11],-0.181 ± 0.14
same,promoter activity interaction Z-score,[6]; [12],-0.478 ± 0.23
same,promoter activity interaction Z-score,[6]; [13],-0.479 ± 0.017
same,promoter activity interaction Z-score,[6]; [14],-0.494 ± 0.011
same,promoter activity interaction Z-score,[6]; [15],-0.421 ± 0.15
same,promoter activity interaction Z-score,[6]; [16],-0.487 ± 0.045
same,promoter activity interaction Z-score,[6]; [17],-0.43 ± 0.35
same,promoter activity interaction Z-score,[6]; [18],-0.698 ± 0.13
same,promoter activity interaction Z-score,[6]; [19],-0.236 ± 0.11
same,promoter activity interaction Z-score,[6]; [20],1.26 ± 0.066
same,promoter activity interaction Z-score,[6]; [21],1.71 ± 1.1
same,promoter activity interaction Z-score,[6]; [22],1.4 ± 0.082
same,promoter activity interaction Z-score,[7]; [8],0.221 ± 0.32
same,promoter activity interaction Z-score,[7]; [9],-0.411 ± 0.67
same,promoter activity interaction Z-score,[7]; [10],-0.43 ± 0.067
same,promoter activity interaction Z-score,[7]; [11],0.426 ± 0.54
same,promoter activity interaction Z-score,[7]; [12],0.548 ± 0.048
same,promoter activity interaction Z-score,[7]; [13],-0.02 ± 1
same,promoter activity interaction Z-score,[7]; [14],-0.146 ± 0.27
same,promoter activity interaction Z-score,[7]; [15],-0.2 ± 0.11
same,promoter activity interaction Z-score,[7]; [16],-0.165 ± 0.86
same,promoter activity interaction Z-score,[7]; [17],-0.102 ± 0.4
same,promoter activity interaction Z-score,[7]; [18],-0.0689 ± 0.14
same,promoter activity interaction Z-score,[7]; [19],0.835 ± 0.86
same,promoter activity interaction Z-score,[7]; [20],1.75 ± 0.63
same,promoter activity interaction Z-score,[7]; [21],1.55 ± 0.38
same,promoter activity interaction Z-score,[7]; [22],1.79 ± 0.72

# — the supplement of paper PMC12282887
